Measured values: PubChem BioAssay (NCATS)
Where “and” joins values, the source holds several entries; their conditions need not be identical. Identical values can stand only once. Inconclusive results are not listed. Entries that show only a call come without a potency. Values without a mark were called inactive. Calls of active or inactive are those of the source. The call rests on the fitted dose curve; in most records, active means well fitted cell-killing curve with a large enough effect; inconclusive means small, poorly fitted or top-dose-only effect, or effect the other way; inactive means no such curve, though single readings can be large or run the other way.

Columns and labels:
[1] = Viability qHTS for spleen associated tyrosine kinase inhibitor (SYKi) naive MV4-11 cells (AID 1963823); conditions: MV4-11 AML viability, CellTiter-Glo luminescence, 72 h; series mostly up to 45 µM; further: nearly all actives have a fitted effect of over 40% in size
Procedure, shortened: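 SYKi-naive MV4-11 AML cells, 500 per well, were exposed to library compounds for 72 hr at 37 C, 5% CO2. Viability was then read by CellTiter-Glo luminescence after 10 min at room temperature.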

[2] = Viability qHTS for spleen associated tyrosine kinase inhibitor (SYKi) drug resistant MV4-11 cells (AID 1963824); conditions: SYKi-resistant MV4-11 viability, CellTiter-Glo, 72 h; series mostly up to 45 µM; further: nearly all actives have a fitted effect of over 35% in size
Procedure, shortened: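 CellTiter-Glo luminescence, read 10 min after reagent addition, reports viability after a 72 hr compound exposure. Cells are an MV4-11 line made resistant to SYK inhibition, seeded at 500 per well onto compound-containing plates.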
Potency means the concentration at half of the fitted maximal effect.

| SMILES | Potency [1] | Potency [2] | viability (% of control) [1] | viability, % of control [2] |
| --- | --- | --- | --- | --- |
| C=C1CC[C@H]2[C@@](C)(CCC(OC3OC(CO)C(O)C(O)C3O)[C@@]2(C)CO)C1C(=O)CC1=CCOC1=O (some centres not stated) | inactive | inactive |  |  |
| C=CC(=O)N1CCC(C2CCNc3c(C(N)=O)c(-c4ccc(Oc5ccccc5)cc4)nn32)CC1 (configuration not stated) | 7.42 µM (active) | 11.8 µM (active) |  |  |
| COc1c2cc(c(O[C@@H]3O[C@H](CO)[C@@H](O)[C@H](O)[C@H]3O)c1OC)CCCCC(O)CCc1ccc(O)c-2c1 (some centres not stated) | inactive | inactive |  |  |
| O=C(Nc1ccn[nH]1)c1c(F)cccc1F | inactive | inactive |  |  |
| C[C@@H]1O[C@@H](O[C@@H]2[C@@H](O)[C@H](O[C@H]3[C@H](O[C@H]4CC[C@@]5(C)C(CC[C@]6(C)C5CC=C5[C@@H]7CC(C)(C)CC[C@]7(C(=O)O[C@@H]7O[C@H](CO)[C@@H](O)[C@H](O)[C@H]7O)CC[C@]56C)C4(C)C)O[C@H](C(=O)O)[C@@H](O)[C@@H]3O)OC[C@H]2O)[C@H](O)[C@H](O)[C@H]1O (some centres not stated) |  |  | 62.1% [at 9.25 µM] | 87.3% [at 9.25 µM] |
| NC(=O)c1cnc(NCCc2ccc(O)c(Cl)c2)nc1NCc1ccccc1 | 0.0231 µM (active) | 0.0259 µM (active) |  |  |
| CC1CCC2(NC1)OC1C(=O)C3C4CCC5CC(O[C@@H]6O[C@H](CO)[C@@H](O)[C@H](O)[C@H]6O[C@@H]6O[C@@H](C)[C@H](O)[C@@H](O)[C@H]6O)CCC5(C)C4CCC3(C)C1C2C (some centres not stated) | inactive | inactive |  |  |
| COc1ccc2c(c1)C=C1Cn3c-2c(C2CCCCC2)c2ccc(cc23)C(=O)NS(=O)(=O)N(C)CCOCCN(C)C1=O | 16.4 µM (active) | 18.4 µM (active) |  |  |
| CCc1cccc(CC)c1-n1c(C=C(C)C)c(C(=O)N2CCNCC2)cc(-c2nc(-c3ccc(C(F)(F)F)cc3)cs2)c1=O | inactive | inactive |  |  |
| NS(=O)(=O)c1ccc(N=Nc2c(O)[nH]c3ccc(Br)cc23)cc1 | 0.13 µM (active) | 1.03 µM (active) |  |  |
| OC[C@H]1O[C@@H](n2cnc3c(NCc4ccc(O)cc4)ncnc32)[C@H](O)[C@@H]1O | 1.03 µM (active) | 0.731 µM (active) |  |  |
| CC(C)(O)c1ccc2c(c1)C(O)C[C@H]1[C@](C)(C(=O)O)CCC[C@]21C (some centres not stated) | inactive | inactive |  |  |
| C/C1=C\[C@H]2OC(=O)[C@@H](C)[C@@H]2CC/C(C(=O)O)=C/CC1 | inactive | inactive |  |  |
| COC(=O)c1cc(Br)cnc1N1CCC(NC2CCCCC2)C(O)C1 (configuration not stated) | inactive | inactive |  |  |
| CC(=O)NCCCCn1c2c(c3ccccc31)C(=O)NCC2 | inactive | inactive |  |  |
| CC1=CC(=O)CC(C)(C)C1CO[C@@H]1O[C@H](CO)[C@@H](O)[C@H](O)[C@H]1O (some centres not stated) | inactive | inactive |  |  |
| CC#CC(=O)N1CC[C@@H](n2c(=O)n(-c3ccc(Oc4ccccc4)cc3)c3c(N)ncnc32)C1 | 7.42 µM (active) | 8.33 µM (active) |  |  |
| CC1(C)CC[C@]2(C(=O)O[C@@H]3O[C@H](CO)[C@@H](O)[C@H](O)[C@H]3O)CC[C@]3(C)C(=CCC4[C@@]5(C)CC[C@H](O[C@@H]6O[C@H](C(=O)O)[C@@H](O)[C@H](O)[C@H]6OC6OC(CO)C(O)C(O)C6O)C(C)(C)C5CC[C@]43C)[C@@H]2C1 (some centres not stated) |  |  | 89.4% [at 9.25 µM] | 91% [at 9.25 µM] |
| Cc1nnsc1C(=O)Nc1ccc(-n2nc(C(F)(F)F)cc2C(F)(F)F)cc1 | 18.4 µM (active) | 16.4 µM (active) |  |  |
| O=c1cc[nH]c(=S)[nH]1 | inactive | 11.9 µM (active) |  |  |
| CC/C=C\[C@H](O)[C@H](O)C1=C(C)C(=O)[C@]2(O1)C(=O)N[C@@](O)(C(=O)c1ccccc1)[C@@H]2O | inactive | inactive |  |  |
| N#Cc1c(Oc2ccc(F)c(NC(=O)Cc3cccc(C(F)(F)F)c3)c2)ccc2nc(NC(=O)C3CC3)sc12 | 1.46 µM (active) | 1.64 µM (active) |  |  |
| CC1=CC(=O)C(=C(C)C)CC2C1CCC2(C)O (configuration not stated) | inactive | inactive |  |  |
| Clc1ccc(Cn2c(CN3CCCC3)nc3ccccc32)cc1 | 14.8 µM (active) | 15 µM (active) and 14.8 µM (active) |  |  |
| Cc1cn(-c2cc(NC(=O)c3ccc(C)c(Nc4nccc(-c5cnccn5)n4)c3)cc(C(F)(F)F)c2)cn1 | inactive | inactive |  |  |
| C=C1C(=O)O[C@@H]2/C=C(\C)CC/C=C(/C=O)[C@H](OC)[C@@H](OC(=O)C(C)C)[C@@H]12 | 4.04 µM (active) | 2.55 µM (active) |  |  |
